Screening data as filed in PubChem.
In the library only some 3.6% were active in any assay of this set; here they are far more common.
Rango dissoc inh: prevents RanGTP from dissociating the Rango-importin beta complex | O95149+P62826 | Potency, µM (highest dose often 46.1 µM), for inactives: top-dose activity change, negative = inhibition | 340,000 compounds, 0.071% hits | Biochemical FRET Rango-importin beta, RanGTP-induced dissociation | AID 540253; calls by dose curve; note: potency is the fitted concentration of half-maximal effect; % of control where 0% means no effect; nearly all actives have a fitted effect of over 45% in size
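FRET read at 45 min, room temperature: inhibitors block the CFP/YFP signal rise when RanGTP (0.6 uM Ran, 2 mM GTP, 0.2 uM RCC1) frees Rango (0.1 uM) from importin beta (0.25 uM). Pre-read after 5 min compound exposure flags interference.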
GCN5L2 inh: blocks human GCN5L2 histone acetyltransferase. GCN5L2 HAT assay, ThioGlo1 CoA-SH fluorescence. 390,000 compounds, 0.21% hits. Q92830. Potency, µM (top dose mostly 58.9 µM), without a hit: top-dose activity change, negative = inhibition, hits mostly inhibitors; note: potency is the fitted concentration of half-maximal effect; % is set by controls: 0 for no effect and ±100 for the full control effect
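Preincubate 20nM GCN5L2 with compound 15 min, RT → add 50uM ThioGlo1 + 75uM H3(1-25) + 70uM acetyl-CoA → read fluorescence 0 and 20 min. Primary qHTS; fluorescent artifacts likely.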
PLK1 PBD inh: blocks phosphopeptide binding to human PLK1 polo-box domain; P53350; Plk1 PBD binding of FITC phosphopeptide, fluorescence polarization; Potency, µM, without a hit: max response, negative = inhibition, hits mostly inhibitors; 360,000 compounds, 2.8% hits; AID 720504; note: potency is the fitted concentration of half-maximal effect; series mostly up to about 57 µM; % is set by controls: 0 for no effect and ±100 for the full control effect; nearly all actives have a fitted effect of over 65% in size
PI5P4K alpha inh: inhibitors of human PI5P4K alpha. P48426. PI5P4Kalpha enzyme, ADP-Glo luminescence, 60 min; active compounds read low. max response, %. 330,000 compounds, 1.2% hits. AID 652105; active = max response of -50% or lower; inconclusive = between -30% and -50%; inactive = -30% or higher; note: value at the top dose of about 77 µM; % is set by controls: 0 for no effect and ±100 for the full control effect
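Enzyme plus substrate dispensed, test compounds pinned in, then ATP (5 microM final) added. After 60 min at RT, ADP-Glo reagent 1 for 45 min and reagent 2 for 30 min preceded luminescence imaging.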
Rango complex inh: prevents formation of the Rango-importin beta complex | 340,000 compounds, 0.031% hits | Q14974 | Potency, µM (highest dose often 92.2 µM), inactives show at the top dose inhibition of complex formation | Rango CFP/YFP FRET sensor + importin beta, 45 min; calls by dose curve;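 note: potency is the fitted concentration of half-maximal effect; 0% = DMSO wells and 100% = buffer wells lacking importin beta; nearly all actives have a fitted effect of over 15% in size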
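FRET biosensor Rango (snurportin 1 IBB between N-terminal EYFP and C-terminal Cerulean), 50 nM in PBS/1 mM DTT/0.02% Tween-20/0.1% BSA, preincubated 5 min RT with compound; 0.125 microM importin beta added, 45 min RT, CFP/YFP FRET ratio read.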
VDR inh: vitamin D3 receptor (human) inhibition | VDR-SRC2-3 peptide fluorescence polarization, 2 h | Potency, µM, without a hit: max response, negative = inhibition, hits mostly inhibitors | 400,000 compounds, 0.93% hits | AID 504847; note: potency is the fitted concentration of half-maximal effect; % is set by controls: 0 for no effect and ±100 for the full control effect
Target sequence (P11473 whole entry, looked up): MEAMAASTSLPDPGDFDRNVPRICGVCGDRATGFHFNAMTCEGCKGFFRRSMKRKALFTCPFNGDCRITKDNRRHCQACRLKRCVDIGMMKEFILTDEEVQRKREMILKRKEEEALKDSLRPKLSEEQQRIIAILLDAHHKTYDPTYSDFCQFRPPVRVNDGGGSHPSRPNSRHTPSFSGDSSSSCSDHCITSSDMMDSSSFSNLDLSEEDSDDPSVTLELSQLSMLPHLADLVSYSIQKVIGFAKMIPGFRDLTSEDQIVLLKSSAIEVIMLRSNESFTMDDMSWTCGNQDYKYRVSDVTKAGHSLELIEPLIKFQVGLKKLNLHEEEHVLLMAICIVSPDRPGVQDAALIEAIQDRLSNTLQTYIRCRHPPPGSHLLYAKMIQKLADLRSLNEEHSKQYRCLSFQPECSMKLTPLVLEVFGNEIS
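VDR–SRC2-3 interaction, FP format. Cmpds 23 nl via pintool, brief spin, 2 h ambient incubation.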
TbPYK inh: Trypanosoma brucei pyruvate kinase inhibition, cherry-pick confirmation; AID 720569; 890 compounds, 67% hits; Potency, µM (top dose mostly 76.9 µM), for the others: top-dose activity change, negative = inhibition, usual class: inhibitors; shares compounds with PLK1 PBD inh; recombinant TbPYK, Kinase-Glo ATP luminescence; note: potency is the fitted concentration of half-maximal effect; % is set by controls: 0 for no effect and ±100 for the full control effect; nearly all actives have a fitted effect of over 70% in size
TbPYK orthogonal: TbPYK inhibition, orthogonal confirmation | AID 720584 | Potency, µM (titrated, usually from 76.9 µM), for inactives: top-dose activity change, negative = inhibition, hits mostly inhibitors | 890 compounds, 62% hits | shares compounds with PLK1 PBD inh | recombinant TbPYK, ADP-Glo luminescence, 60 min; note: potency is the fitted concentration of half-maximal effect; % is set by controls: 0 for no effect and ±100 for the full control effect; nearly all actives have a fitted effect of over 75% in size
* marks the source's active call; other numbers are inactive results. Unless noted, calls come from the whole dose curve; as a rule, active = well fitted curve in the direction sought with a large enough effect; inconclusive = small, poorly fitted or top-dose-only effect, or another doubt; inactive = no such curve, though single readings can be large; an effect the other way counts as inactive or inconclusive.

For CCOC(=O)c1ccc(OCC2c3cc(OC)c(OC)cc3CCN2C(=O)Cc2ccc(OC)c(OC)c2)cc1 (stereo not drawn) the results were GCN5L2 inh -8.6% and VDR inh 2.5%.
For COc1cc(S(=O)(=O)Nc2ccc(C)cc2)ccc1N=Cc1c(C)c(C#N)c(=O)n(C)c1O the results were Rango dissoc inh inconclusive, GCN5L2 inh -6.3%, PLK1 PBD inh inconclusive, PI5P4K alpha inh -11.2, Rango complex inh inconclusive and VDR inh 22.3%.
Screening O=C(CSc1cccc2cccnc12)N1CCCC1 returned Rango dissoc inh 14.2%, GCN5L2 inh -13.6%, PLK1 PBD inh 2.99µM*, PI5P4K alpha inh inconclusive, Rango complex inh 3.3%, VDR inh -16.7%, TbPYK inh inconclusive and TbPYK orthogonal inconclusive.
Screening COc1ccccc1OCCn1c(COc2cc(C)ccc2C)nc2ccccc21 returned GCN5L2 inh -3.7% and VDR inh 2.5%.
For CN(C)c1ccc(C(=S)N2CCN(Cc3ccccc3)CC2)cc1 the results were Rango dissoc inh 14.8%, GCN5L2 inh -12.9%, PLK1 PBD inh 4.23µM*, PI5P4K alpha inh -12.4, Rango complex inh -0.5%, VDR inh 50.1µM*, TbPYK inh 5.01µM* and TbPYK orthogonal 4.47µM*.
Screening CCOC(=O)CSc1nnc([C@H](Cc2ccccc2)NC(=O)OC(C)(C)C)o1 returned Rango dissoc inh -12.1%, GCN5L2 inh 1.5%, PLK1 PBD inh 2.5%, Rango complex inh -2.6% and VDR inh 9.4%.
`CC1=CC(=Nc2c(C)n(C)n(-c3ccccc3)c2=O)C=C(C)C1=O` gave Rango dissoc inh 9.8%, GCN5L2 inh 2.8%, PLK1 PBD inh -5.4%, PI5P4K alpha inh -19.8, Rango complex inh 2.7%, VDR inh -3.2%, TbPYK inh -26.0% and TbPYK orthogonal -6.6%.
Cc1ccc(S(=O)(=O)N2CCCc3cc(NC(=O)c4cccc(Cl)c4)ccc32)cc1 was read as GCN5L2 inh 18.6% and VDR inh 9.0%.
Screening Cc1ccc(S(=O)(=O)N2[C@@H](c3ccc(Cl)cc3)C(C(=O)O)=CC[C@H]2c2ccc(Cl)cc2)cc1 returned Rango dissoc inh -9.3%, GCN5L2 inh -28.7%, PLK1 PBD inh inconclusive, PI5P4K alpha inh 0.5, Rango complex inh 1.5% and VDR inh -22.6%.
`CCOC(=O)c1nc2sc(C)c(C)c2c(=O)[nH]1` gave Rango dissoc inh -9.2%, GCN5L2 inh -15.3%, PLK1 PBD inh -6.0%, Rango complex inh inconclusive and VDR inh -8.3%.
`O=C(O)CSc1cccc[n+]1[O-]` gave Rango dissoc inh 12.1%, PLK1 PBD inh -1.3%, PI5P4K alpha inh -4.4, Rango complex inh -1.9% and VDR inh 16.1%.
Screening O=C(N/N=C/c1ccc(N2CCCCC2)o1)c1ccccc1 returned Rango dissoc inh -14.7%, GCN5L2 inh -4.8%, PLK1 PBD inh inconclusive, PI5P4K alpha inh 1.0, Rango complex inh 1.6%, VDR inh 22.4µM*, TbPYK inh 31.6µM* and TbPYK orthogonal 31.6µM*.
Cc1ccc2c(c1)C(N1CCCC1=O)CC(c1ccco1)N2 (stereo not drawn) was read as Rango dissoc inh -28.4%, GCN5L2 inh -2.6%, PLK1 PBD inh inconclusive, PI5P4K alpha inh inconclusive, Rango complex inh inconclusive, VDR inh -13.4%, TbPYK inh -11.1% and TbPYK orthogonal -5.8%.
COc1ccc(NC(=O)C(NC(=O)/C=C\c2ccc3c(c2)OCO3)c2ccc(C)cc2)cc1 (stereo not drawn) was read as GCN5L2 inh -8.7% and VDR inh -17.7%.
Screening Cc1ccc(/C=C/C(=O)N2CC(C)CC(C)C2)o1 (stereo not drawn) returned Rango dissoc inh -16.2%, GCN5L2 inh -10.0%, PLK1 PBD inh 26.7µM*, PI5P4K alpha inh inconclusive, Rango complex inh inconclusive, VDR inh inconclusive, TbPYK inh inconclusive and TbPYK orthogonal 31.6µM*.
